Assay [1] can be described thus: qHTS assay to identify small molecule agonists of the estrogen related receptor signaling pathway with the pleiotropic PPARgamma coactivator (PGC) (AID 1224823). The gist of the method:
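Steps: plate PGC/ERR cells at 2,000 cells/well; incubate 6 h, 37 C/5% CO2; pin-transfer compounds (DMSO); incubate 18 h, 37 C; add One-Glo; 30 min RT; read luminescence.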
For orientation: In qHTS, concentration-response curves come from the screen itself.

Assay [2] has as its target Luciferin 4-monooxygenase (Photinus pyralis) (UniProt P08659). The assay can be described thus: qHTS assay to identify small molecule inhibitors of firefly luciferase (AID 1224835). Note: nearly all actives have a fitted effect of over 25% in size. The gist of the method: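 Biochemical qHTS: compounds run as interplate titrations against purified firefly enzyme, with D-luciferin and ATP each at its KM concentration. Light output recorded by CCD imaging.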

Assay [3] in a line: qHTS assay to identify small molecule agonists of the constitutive androstane receptor (CAR) signaling pathway - cell viability counter screen (AID 1224836). Note: nearly all actives have a fitted effect of over 45% in size. The gist of the method:
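HepG2 cells stably carrying hCAR and a CYP2B6-2.2kb reporter were plated 4 h, then given compounds at 15 concentrations plus PK11195 (final 0.75 uM). After 23 h at 37 C, viability was read by CellTiter-Fluor fluorescence.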

Assay [4] can be described thus: qHTS assay to identify small molecule antagonists of the constitutive androstane receptor (CAR) signaling pathway - cell viability counter screen (AID 1224837). Note: nearly all actives have a fitted effect of over 45% in size. The gist of the method: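 Fluorescence from CellTiter-Fluor served as the viability signal. Human hepatoma HepG2 cells stably bearing hCAR and CYP2B6-2.2kb received compound plus CITCO (50 nM final) for 23 hr.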

Assay [5] has as its target Nuclear receptor subfamily 1 group I member 3 (Homo sapiens) (UniProt Q14994). The assay can be described thus: qHTS assay to identify small molecule antagonists of the constitutive androstane receptor (CAR) signaling pathway (AID 1224838). Note: nearly all actives have a fitted effect of over 40% in size. The gist of the method:
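Quantitative HTS in double-stable HepG2-CYP2B6-hCAR cells. After 4 h plating, cells get compound (15 concentrations) and CITCO at 50 nM final, incubate 24 h at 37 C, then ONE-Glo luminescence is read.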

For assay [6] the target is unchanged. The assay can be described thus: qHTS assay to identify small molecule agonists of the constitutive androstane receptor (CAR) signaling pathway (AID 1224839).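 Note: HepG2 cells stably carrying human CAR and a CYP2B6 luciferase reporter; nearly all actives have a fitted effect of over 15% in size.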 The gist of the method:
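HepG2 cells stably expressing hCAR and a CYP2B6-2.2kb luciferase reporter were treated with compounds at 15 concentrations plus 0.75 uM PK11195 (final) for 24 h at 37 C; luminescence was read after ONE-Glo addition.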

A short description of assay [7]: qHTS assay to identify small molecule antagonists of the estrogen related receptor signaling pathway with the pleiotropic PPARgamma coactivator (PGC) from Tox21 10K library - cell viability counter screen (AID 1224840; active = well fitted cell-killing curve with a large enough effect in the repeat runs, not every such curve was filed as active; note: nearly all actives have a fitted effect of over 40% in size). The gist of the method:
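Compounds in DMSO, alongside positive and negative controls, were pinned onto PGC/ERR cells (2,000 per well). Exposure lasted 17.5 hours at 37 C, followed by a 30-minute CellTiter-Fluor incubation and fluorescence reading.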

Assay [8] is described as follows: qHTS assay to identify small molecule antagonists of the estrogen related receptor signaling pathway with the pleiotropic PPARgamma coactivator (PGC) from Tox21 10K library (AID 1224841; call rule not given here; note: actives are mostly falling curves and most rising ones were filed inactive; nearly all actives have a fitted effect of over 50% in size; note: potency is the fitted concentration of half-maximal effect). The gist of the method:
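Compound exposure ran 18 hours at 37 C in PGC/ERR cells (2,000/well) that had first rested 6 hours in a 37 C/5% CO2 incubator. Luciferase activity was then detected with One-Glo after a 30-minute room-temperature step.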

The target in assay [9] is Thyrotropin receptor (Homo sapiens) (UniProt P16473). Description: qHTS assay to identify small molecule agonists of the thyroid stimulating hormone receptor (TSHR) signaling pathway (AID 1224843; calls by dose curve; note: nearly all actives have a fitted effect of over 45% in size). The gist of the method:
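TSHR-HEK293 cells in agonist mode, 30 min room-temperature step, then cAMP measured by competitive HTRF (cAMP-d2 with anti-cAMP cryptate) after 1 h at room temperature. Tested at 15 concentrations in triplicate.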

The nature of assay [10]: qHTS assay to identify small molecule agonists of the hypoxia (HIF-1) signaling pathway - cell viability counter screen (AID 1224844; calls by dose curve; note: nearly all actives have a fitted effect of over 50% in size). The gist of the method: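 Luminescent ATP content (CellTiter-Glo, 30 min, room temperature) served as the viability measure in HRE-bla ME-180 cells exposed to compounds for 17 hrs in low-serum medium (0.5% dialyzed FBS).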
Assay [11] can be described thus: qHTS assay to identify small molecule agonists of H2AX (AID 1224845; active = well fitted activation curve with a large enough effect in the signal ratio in the repeat runs, not every such curve was filed as active; the % refers to the signal ratio). The gist of the method: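 Wild-type CHO-K1 cells, plated overnight, exposed 3hr at 37C to 15 concentrations (0.76% DMSO final). Lysed, then HTRF anti-pH2AX (S139) cryptate and anti-H2AX-d2 antibodies, 24 hr room temperature; 665/620 nm emission read.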
The nature of assay [12]: qHTS assay to identify small molecule agonists of the hypoxia (HIF-1) signaling pathway (AID 1224846; active = well fitted activation curve with a large enough effect in the signal ratio in the repeat runs, not every such curve was filed as active; the % refers to the signal ratio). The gist of the method: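 Measured by blue/green FRET after loading CCF4-AM: beta-lactamase expressed from a hypoxia response element in ME-180 cells. Test agents were delivered in DMSO and left 17 hrs; cells had been plated 5 hrs earlier in low-serum (0.5% dialyzed FBS) medium.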

A short description of assay [13]: qHTS assay to identify small molecule agonists of H2AX - cell viability counter screen (AID 1224847; calls by dose curve; note: top concentration of the series differs between compounds; nearly all actives have a fitted effect of over 30% in size). The gist of the method:
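Wild-type CHO-K1 cells (10% FBS medium) were plated overnight at 37C, exposed to compounds at 15 concentrations for 3 hr at 37C (0.76% DMSO final), and viability was read as CellTiter-Glo luminescence after 30 min at room temperature.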

The nature of assay [14]: qHTS assay to identify small molecule antagonists of the estrogen related receptor (ERR) signaling pathway from Tox21 library (AID 1224848). Note: nearly all actives have a fitted effect of over 50% in size. Note: potency is the fitted concentration of half-maximal effect. The gist of the method: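 ERR reporter cell line (from NTP) seeded 2,000 cells/well, rested 6 h at 37 C/5% CO2, then pin-dosed with compounds in DMSO. After 18 h at 37 C, ONE-Glo added; luminescence read after 30 min at room temperature.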

The nature of assay [15]: qHTS assay to identify small molecule agonists of the estrogen related receptor (ERR) signaling pathway from Tox21 library (AID 1224849; calls by dose curve; note: nearly all actives have a fitted effect of over 15% in size). As to conditions: ERR reporter cell line, ONE-Glo luciferase, 18 h. The gist of the method:
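We plated ERR reporter cells, waited 6 h, added compounds in DMSO by pin tool and incubated them 18 h at 37 C. ONE-Glo was then added and luminescence read after 30 min.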

Assay [16] in a line: qHTS RealTime-Glo MT Cell Viability Assay in HepG2 cells - 24 hour (AID 1224867). Note: nearly all actives have a fitted effect of over 50% in size. The gist of the method:
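Viability was tracked continuously by NanoLuc luminescence from prosubstrate reduced by living HepG2 cells, at successive time points over 40 h of compound exposure. Cells with reagent were preincubated 5 h at 37 °C before compound addition.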

A short description of assay [17]: qHTS RealTime-Glo MT Cell Viability Assay in HEK293 cells - 32 hour (AID 1224868). Note: nearly all actives have a fitted effect of over 50% in size. Note: potency is the fitted concentration of half-maximal effect. The gist of the method:
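Viability tracked continuously by luminescence as live cells reduce a prosubstrate for NanoLuc; HEK293 cells preincubated 5 h, compound-treated at 37 C, and read at 0, 8, 16, 24, 32 and 40 h.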

Assay [18] can be described thus: A CellTox Green Cytotoxicity Assay to monitor cytotoxicity in HEK293 cells - 0 hour (AID 1224869). Note: nearly all actives have a fitted effect of over 50% in size. Note: potency is the fitted concentration of half-maximal effect. The gist of the method: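 Each value comes from one timepoint of a single continuous run in which HEK293 cells with CellTox Green were exposed to compound for up to 40 h at 37 C, dye fluorescence rising with cell death.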
A short description of assay [19]: qHTS RealTime-Glo MT Cell Viability Assay in HepG2 cells - 40 hour (AID 1224870). Note: nearly all actives have a fitted effect of over 50% in size. The gist of the method: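 HepG2 cells (600/well) mixed with RealTime-Glo MT reagent, settled 5 h at 37 C/5% CO2 before compound addition. Nonlytic NanoLuc luminescence from viable-cell prosubstrate reduction read repeatedly during 40 h treatment at 37 C.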
The nature of assay [20]: qHTS assay to identify small molecule antagonists of the estrogen related receptor (ERR) signaling pathway from Tox21 library - cell viability counter screen (AID 1224834). Note: nearly all actives have a fitted effect of over 30% in size. Note: potency is the fitted concentration of half-maximal effect. The gist of the method: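 Viability readout (CellTiter-Fluor fluorescence, 30 min at 37 C) multiplexed with the ERR assay; cells treated 17.5 h at 37 C with compounds delivered in DMSO.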

“And” between values parts separate entries of the source, which are not always exact repeats. Identical values can stand only once. Inconclusive results are not listed. Where a structure was tested more than once in an assay, its records may differ in their call. The source made the active and inactive calls. Unless noted, calls come from the whole dose curve; as a rule, active = well fitted curve in the direction sought with a large enough effect in the repeat runs; inconclusive = weak or mixed curves; inactive = no such curve, though single readings can be large; an effect the other way counts as inactive or inconclusive.
% is set by controls: 0 for no effect and ±100 for the full control effect.

Chain of Nuclear receptor subfamily 1 group I member 3 (Homo sapiens) (Q14994 whole entry, looked up): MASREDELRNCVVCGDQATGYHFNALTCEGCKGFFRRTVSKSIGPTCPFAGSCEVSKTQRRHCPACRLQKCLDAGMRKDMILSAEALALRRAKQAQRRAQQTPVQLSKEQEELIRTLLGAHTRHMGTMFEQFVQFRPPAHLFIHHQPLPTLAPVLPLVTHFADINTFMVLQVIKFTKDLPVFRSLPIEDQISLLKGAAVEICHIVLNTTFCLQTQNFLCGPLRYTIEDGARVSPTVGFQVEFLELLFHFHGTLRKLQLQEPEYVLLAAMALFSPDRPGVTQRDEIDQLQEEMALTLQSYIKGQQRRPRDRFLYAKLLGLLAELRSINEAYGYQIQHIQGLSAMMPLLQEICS
Chain of Thyrotropin receptor (Homo sapiens) (P16473 whole entry, looked up): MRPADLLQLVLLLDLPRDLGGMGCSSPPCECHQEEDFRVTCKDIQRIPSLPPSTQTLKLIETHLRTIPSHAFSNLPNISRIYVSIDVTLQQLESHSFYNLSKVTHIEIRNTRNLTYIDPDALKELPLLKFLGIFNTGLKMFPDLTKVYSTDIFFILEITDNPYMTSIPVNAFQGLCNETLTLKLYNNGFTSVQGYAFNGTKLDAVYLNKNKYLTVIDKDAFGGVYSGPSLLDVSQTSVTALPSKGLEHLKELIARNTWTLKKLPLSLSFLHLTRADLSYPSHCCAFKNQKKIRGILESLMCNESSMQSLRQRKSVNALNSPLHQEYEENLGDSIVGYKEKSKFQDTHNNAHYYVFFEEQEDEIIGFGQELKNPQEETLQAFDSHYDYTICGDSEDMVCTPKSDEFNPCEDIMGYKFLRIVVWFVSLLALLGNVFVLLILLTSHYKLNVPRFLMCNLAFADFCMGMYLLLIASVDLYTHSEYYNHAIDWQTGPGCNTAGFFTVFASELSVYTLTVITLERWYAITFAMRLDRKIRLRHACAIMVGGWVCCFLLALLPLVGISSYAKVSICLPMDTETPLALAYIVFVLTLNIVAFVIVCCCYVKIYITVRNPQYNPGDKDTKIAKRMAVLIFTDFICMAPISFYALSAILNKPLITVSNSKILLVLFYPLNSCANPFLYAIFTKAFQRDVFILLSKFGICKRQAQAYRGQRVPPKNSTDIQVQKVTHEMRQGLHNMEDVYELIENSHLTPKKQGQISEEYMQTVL
Chain of Luciferin 4-monooxygenase (Photinus pyralis) (P08659 whole entry, looked up): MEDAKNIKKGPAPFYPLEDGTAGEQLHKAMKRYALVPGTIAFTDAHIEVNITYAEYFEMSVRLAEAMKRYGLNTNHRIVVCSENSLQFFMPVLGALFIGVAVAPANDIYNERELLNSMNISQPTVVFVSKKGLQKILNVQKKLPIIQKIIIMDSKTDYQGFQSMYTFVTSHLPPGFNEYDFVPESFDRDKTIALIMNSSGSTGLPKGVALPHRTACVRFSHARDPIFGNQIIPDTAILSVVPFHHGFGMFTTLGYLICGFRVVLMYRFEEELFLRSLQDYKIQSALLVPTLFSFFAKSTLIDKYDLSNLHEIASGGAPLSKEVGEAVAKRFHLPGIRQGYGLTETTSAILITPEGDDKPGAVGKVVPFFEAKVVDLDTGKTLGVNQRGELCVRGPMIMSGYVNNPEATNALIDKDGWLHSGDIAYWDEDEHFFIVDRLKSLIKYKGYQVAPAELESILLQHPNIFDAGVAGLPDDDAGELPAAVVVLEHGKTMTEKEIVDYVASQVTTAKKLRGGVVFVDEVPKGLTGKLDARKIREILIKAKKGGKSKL

In the case of `C[C@]12CC[C@@H]3c4ccc(O)cc4C[C@@H](CCCCCCCCCS(=O)CCCC(F)(F)C(F)(F)F)[C@H]3[C@@H]1CC[C@@H]2O` (stereo partly drawn), the compound was classed as inactive in assay [1], in assay [12], in [16] and in assay [19]. In addition, the Potency result in assay [2], in assay [3], in [4], in assay [5], in assay [6] and in [7] was “inactive” each time. Also, the Potency entry in [9], in [10], in assay [11], in [13] and in [18] was “inactive” in each case. Further, the Potency is 19.3 µM (active) and 6.39 µM (active) in [8]; 6.85 µM (active) and 5.7 µM (active) and 5.96 µM (active) in assay [14]; 43.6 µM (active) in assay [17]. The activity change, positive = activation in assay [15] (at 42.5 µM (top of the series)) is -35% (inactive) and -33.1% (inactive); in [15] (at 92.4 µM (top of the series)), -37.7% (inactive).
With `O=c1cc[nH]c(=O)[nH]1`, the Potency entry in assay [20], in assay [2], in assay [3], in [4], in [5] and in assay [6] was “inactive” each time. Besides, the Potency entry in assay [7], in assay [8], in assay [9], in [10], in assay [11] and in assay [13] was “inactive” each time. For the same compound, the Potency entry in [14], in assay [17] and in [18] was “inactive” each time. Further, the outcome in [12], in assay [16] and in assay [19] was inactive. Besides, the activity change, positive = activation was 5.28% (inactive) in [15] (at 42.5 µM (top of the series)) and 0.687% (inactive) in [15] (at 92.4 µM (top of the series)).
With `C=CC(=O)NC(C)(C)CS(=O)(=O)O`, the Potency result in [20], in assay [2], in assay [3], in assay [4], in assay [5] and in assay [6] was “inactive” in each case. The Potency result in assay [7], in assay [9], in assay [10], in assay [11], in assay [13] and in assay [17] was “inactive” throughout. Also, the outcome in [12], in assay [16] and in assay [19] was inactive. For the same compound, the Potency result in [18] was “inactive and 43.6 µM (active)”.
In the case of `C=C(C)C(N)=O`, the Potency result in assay [20], in assay [2], in assay [3], in assay [4], in [5] and in [6] was “inactive” throughout. Besides, the Potency entry in assay [7], in [8], in assay [9], in assay [10], in assay [11] and in [13] was “inactive” in each case. Further, the Potency entry in assay [14], in [17] and in [18] was “inactive” throughout. Besides, the result in assay [12], in assay [16] and in assay [19] was inactive. Moreover, in assay [15] (at 92.4 µM (top of the series)), the activity change, positive = activation is 10.9% (inactive) and 3.35% (inactive).
Take `CCN(CC)CCOC(=O)c1ccc(N)cc1`: the outcome in assay [1], in assay [16] and in [19] was inactive. The Potency entry in assay [20], in [2], in assay [3], in assay [4], in [5] and in assay [6] was “inactive” in each case. Further, the Potency result in [7], in [8], in assay [9], in [10], in assay [11] and in assay [13] was “inactive” throughout. The Potency entry in assay [14], in assay [17] and in assay [18] was “inactive” each time. For the same compound, the activity change, positive = activation is 3.59% (inactive) in assay [15] (at 42.5 µM (top of the series)) and 2.93% (inactive) in [15] (at 92.4 µM (top of the series)).
Take `NC(=O)N/N=C/c1ccc([N+](=O)[O-])o1`: the call in [1], in [16] and in assay [19] was inactive. For the same compound, the Potency result in assay [20] is “inactive and 27.3 µM (active)”; in assay [8], 24.3 µM (active) and inactive; in assay [14], “inactive and 48.6 µM (active)”. Further, the Potency entry in assay [2], in assay [5], in assay [6], in assay [7], in assay [9] and in assay [10] was “inactive” throughout. Further, the Potency result in assay [11], in [13], in assay [17] and in assay [18] was “inactive” each time. In addition, the activity change, positive = activation in [15] (at 42.5 µM (top of the series)) was -13.7% (inactive); in assay [15] (at 92.4 µM (top of the series)) it was -3.25% (inactive) and -34% (inactive).

For the origin of these results see PubChem BioAssay (Tox21).
